# Assay results published in PubChem BioAssay AID488969 (Vanderbilt High Throughput Screening Facility, 2010).
# In all, about 110,000 compounds were measured (“z-score”: median about -0.1, highest 2% from about 2 on). This is one part of a sample in which the highest values are shown more often than they occur. Active and inactive are the calls of the source.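 Rule for the calls: active = z-score in the third read window above 3 or below -3; inactive = the rest.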
# Target: Metabotropic glutamate receptor 8 (Rattus norvegicus) (UniProt P70579)
# Sequence (P70579 whole entry, looked up): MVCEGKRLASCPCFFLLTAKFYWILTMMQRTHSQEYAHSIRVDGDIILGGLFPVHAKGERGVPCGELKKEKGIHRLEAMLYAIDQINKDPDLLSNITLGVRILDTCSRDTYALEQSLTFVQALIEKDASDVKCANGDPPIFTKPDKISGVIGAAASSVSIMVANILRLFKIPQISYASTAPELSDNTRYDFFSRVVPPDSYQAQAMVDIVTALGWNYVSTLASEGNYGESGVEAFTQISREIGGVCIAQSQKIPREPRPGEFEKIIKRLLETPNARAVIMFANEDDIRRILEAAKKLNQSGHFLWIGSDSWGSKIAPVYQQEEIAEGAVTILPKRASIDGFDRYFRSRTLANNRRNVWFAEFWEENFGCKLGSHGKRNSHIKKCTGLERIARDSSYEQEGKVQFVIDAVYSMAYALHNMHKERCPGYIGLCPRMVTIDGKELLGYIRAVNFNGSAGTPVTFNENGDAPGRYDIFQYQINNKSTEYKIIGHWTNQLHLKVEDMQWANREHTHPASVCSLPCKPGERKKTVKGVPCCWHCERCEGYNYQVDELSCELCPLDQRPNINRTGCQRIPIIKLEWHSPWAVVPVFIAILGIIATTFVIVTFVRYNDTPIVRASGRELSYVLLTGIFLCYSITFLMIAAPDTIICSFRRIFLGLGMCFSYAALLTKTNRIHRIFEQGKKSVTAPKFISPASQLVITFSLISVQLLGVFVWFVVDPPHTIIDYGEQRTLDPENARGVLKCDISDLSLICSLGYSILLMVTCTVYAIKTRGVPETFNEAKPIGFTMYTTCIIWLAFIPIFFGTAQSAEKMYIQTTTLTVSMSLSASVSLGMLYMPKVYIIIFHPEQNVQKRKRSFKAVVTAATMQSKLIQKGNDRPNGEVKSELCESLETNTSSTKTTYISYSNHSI
# Test: rat mGluR8 modulators via GIRK flux, primary screen, cell-based, thallium flux, HTS (AID 488969)
# Conditions: HEK293 rat mGluR8, GIRK (G protein-gated inwardly rectifying potassium channel) thallium flux, FluoZin2; at 10 µM; stronger effect = higher value; submaximal glutamate (EC20) added with thallium
row,Structure (SMILES),z-score
1,CCOC(=O)C1=C(C)Nc2nc3ccccc3n2C1c1ccccc1 (stereo not given),0.0404
2,CCCCOC(=O)c1ccc(NC(=O)c2ccoc2C)cc1,-0.0292
3,O=C(CSc1nnc(-c2ccccc2)n1-c1ccccc1)N1c2ccccc2Sc2ccccc21,-1.52
4,CC(=O)Nc1ccc(N2CCCCC2)c(C(=O)Nc2cccc(C)c2)c1,-0.0504
5,CCOc1ccc(/C=C(\C#N)C(=O)Nc2cccnc2)cc1,-0.416
6,O=C(NC1CCCCC1)C(c1ccc(F)cc1)N(Cc1ccc2c(c1)OCO2)C(=O)c1cnsn1 (stereo not given),0.366
7,O=c1[nH]c(CN2CCc3ccccc3C2)nc2ccccc12,0.446
8,CC(=O)c1c(C)[nH]c(C(=O)OCC(=O)Nc2cccc(S(=O)(=O)N3CCCC3)c2)c1C,0.16
9,Cc1cc(=O)c2ccccc2[nH]1,0.0595
10,O=C(NNC(=S)NC(=O)c1cccs1)c1ccc(NC(=O)c2ccccc2)cc1,-0.0903
11,CC1CC(C)CN(CCCNC(=O)c2ccc3c(c2)NC(=O)C(N2CCCCC2)S3)C1 (stereo not given),2.18
12,CC1CCN(c2cc(N3CCOCC3)c(F)cc2[N+](=O)[O-])CC1,-0.674
13,COc1cc(/C=N/NC(=O)C(Cc2c[nH]c3ccccc23)NC(=O)OCc2ccccc2)cc([N+](=O)[O-])c1O (stereo not given),-0.505
14,OCc1ccc(O)c2ncccc12,0.138
15,CCN(CC)CCCn1c(C)cc2c(c1=O)C(c1cccc(Cl)c1)C(C#N)=C(N)O2 (stereo not given),2.38
16,Cc1cc(/C=C(\C#N)C(=O)NC2CC2)c(C)[nH]1,0.155
17,COc1cccc(C2C(C(N)=O)=C(C)Nc3nc(-c4cccc(Cl)c4)nn32)c1 (stereo not given),-0.342
18,Cc1cccc(Cn2c(C(C)O)nc3ccccc32)c1 (stereo not given),-0.101
19,Cc1c(C(=O)O)cccc1-c1ccc(C=O)o1,0.12
20,O=C1CC(c2ccccc2)Sc2ccccc2N1 (stereo not given),-0.216
21,O=C(NCCC1=CCCCC1)C1CCCN(S(=O)(=O)c2cccnc2)C1 (stereo not given),0.742
22,COc1ccc(S(=O)(=O)NCc2csc(-c3cccnc3)n2)cc1,-0.168

row,Structure (SMILES),z-score
1,Cc1cc(C)c2nc(SC(C)C(=O)NCC(=O)Nc3ccc(F)c(F)c3F)cc(C)c2c1 (stereo not given),7.48 (active)
2,O=C(Cn1c(=O)[nH]c2ccsc2c1=O)NC1CCCCC1,-0.236
3,Cc1ccc(C(=O)NC(=S)Nc2ccc(S(=O)(=O)N(C)c3ccccc3)cc2)cc1,0.95
4,COc1ccc(C2C3=C(CC(C)(C)CC3=O)Oc3ncn(Cc4ccccc4)c(=N)c32)cc1 (stereo not given),2.84
5,CCN(CC)S(=O)(=O)c1ccc(C(=O)OCCNC(=O)c2cccnc2)cc1,-0.485
6,CCOC(=O)c1ccc(NC(=O)c2ccc(NC(=O)c3ccccc3)cc2)cc1,-0.341
7,CCCS(=O)(=O)N1CCC(C(=O)NCc2ccco2)CC1,0.18
8,C=CCOc1cccc(C2/C(=C(/O)c3ccc(C)cc3)C(=O)C(=O)N2CCN2CCOCC2)c1 (stereo not given),3.31 (active)
9,Cc1cc2cc(C(c3nnnn3C(C)(C)C)N(Cc3ccco3)CC3CCCO3)c(=O)[nH]c2cc1C (stereo not given),-0.208
10,Cc1cc(OCC(=O)Nc2ccc(F)c(F)c2)nc(C(C)C)n1,0.156
11,CCC(CC)NC(=O)/C=C/c1ccccc1Cl,-0.178
12,CC(C)(C)C1CCc2c(sc(NC(=O)c3ccco3)c2C(N)=O)C1 (stereo not given),0.458
13,Cn1c(=O)c2c(nc(NCCO)n2C)n(C)c1=O,0.204
14,CC(C)Oc1ccc(/C(O)=C2/C(=O)C(=O)N(CCCn3ccnc3)C2c2cccnc2)cc1 (stereo not given),-0.0218
15,Cc1ccc(S(=O)(=O)N2CCN(S(=O)(=O)c3ccc(C)cc3)C2)cc1,-0.481
16,Cn1c(=O)[nH]c(=O)c2c1nc(N1CCCCC1)n2CCCSc1nnnn1-c1ccccc1,-0.187
17,CCc1c(C)nc(SCC(=O)N2CCc3ccccc32)[nH]c1=O,4.54 (active)
18,Cn1nnc(NC(=O)c2ccco2)n1,0.813
19,Cc1ccc(CC(=O)N2CCN(c3cccc(C(F)(F)F)c3)CC2)cc1,6.97 (active)
20,Cc1ccc(N(CC(=O)NCc2cccnc2)S(C)(=O)=O)cc1C,0.196
21,COc1ccc(C(=O)Nc2ccc(Oc3ncnc4sc(-c5ccccc5)cc34)cc2)cc1OC,4.83 (active)
22,CCN(CC)CCn1c(SCC(=O)NCc2ccco2)nc2c(sc3ccccc32)c1=O,-0.759

row,Structure (SMILES),z-score
1,CC(C)NCCCOc1ccc(C(C)(C)c2ccccc2)cc1,0.192
2,CC(C)c1nc(N2CCOCC2)c(C#N)c2c1CCC2,0.532
3,Cc1nc2sccc2c(=O)n1-c1cccc(Cl)c1,-0.144
4,CC1=NN(C(N)=S)C(=O)C1N=Nc1ccccc1C (stereo not given),2.97
5,Cc1cc(C(F)(F)F)nc(SCC(=O)NC2=NC(=O)C(C)S2)n1 (stereo not given),0.475
6,O=c1[nH]c(SCCOc2ccccc2)nc2ccccc12,-0.359
7,CCC1CCCCN1S(=O)(=O)c1ccc(C(=O)Nc2nnc(-c3ccccc3Cl)o2)cc1 (stereo not given),1.12
8,Cc1cc(C)nc(SC2CCOC2=O)n1 (stereo not given),-0.0163
9,Cc1ccc(-n2c(CSc3nc(C)cc(C)n3)nnc2SCC(=O)NCc2ccco2)cc1,8.78 (active)
10,Cc1cc(NC(=O)c2cnc3ccccn3c2=O)no1,-0.108
11,CCOC(=O)c1cc(-c2ccc(OC)cc2)nc2c1c(C)nn2CCC#N,-0.93
12,O=C(CNc1n[nH]c(=O)[nH]c1=O)N/N=C/c1cccnc1,-0.114
13,CCc1ccc(-c2nc(CN3CCCC(C(=O)NCCc4ccc(OC)c(OC)c4)C3)c(C)o2)cc1 (stereo not given),2.2
14,Cc1ccc(OCC(O)CN2C(=O)NC(C)(C)C2=O)cc1 (stereo not given),-0.38
15,O=C1c2ccccc2CN1CCNS(=O)(=O)c1ccc(Cl)cc1,-0.0894
16,CCC1(C)Cc2c(sc3c2c(=O)n(C)c2nnc(SCC(=O)c4ccccc4)n32)CO1 (stereo not given),-0.469
17,Cc1ccc(S(=O)(=O)Nc2cc(C(=O)NCCN3CCCC3)ccc2N2CCCCC2)cc1,1.81
18,COc1cc(/C=C(\C#N)c2nc(-c3cc4ccccc4oc3=O)cs2)ccc1O,-2.33
19,Cc1cc(C(=O)OCC(=O)Nc2ccc(F)c(F)c2)c(C)o1,0.0113
20,Cc1c(C(=O)N/N=C/C(C)C)[nH]c2c([N+](=O)[O-])cccc12,-0.722
21,O=C(N/N=C\c1ccc(Cl)s1)c1cccs1,8.64 (active)
22,CC(C)(C)SCCNC(=O)c1ccc(NS(C)(=O)=O)cc1,-0.0865

row,Structure (SMILES),z-score
1,CCOC(=O)c1cnn2c(C)cc(-c3ccccc3)nc12,2.74
2,Cc1ccc(S(=O)(=O)NCCC(=O)NC2CCCC2)cc1,0.757
3,OCCCc1nc2n(n1)C(c1cccs1)C=C(c1ccc(Br)cc1)N2 (stereo not given),5.08 (active)
4,CC1Cc2ccccc2N1C(=O)COC(=O)Cn1cnc2ccccc2c1=O (stereo not given),-0.55
5,CCOc1ccc(C(=O)Nc2nc(C)cc(C)n2)cc1[N+](=O)[O-],-0.36
6,CC1CC1C(=O)OCC(=O)NC(=O)NCc1ccco1 (stereo not given),-0.131
7,Cn1c(=O)c2c(ncn2CC(=O)N/N=C/C(Br)=C/c2ccccc2)n(C)c1=O,0.116
8,O=C(CN1CCN(Cc2ccc3c(c2)OCO3)CC1)Nc1ccc2c(c1)OCCO2,0.156
9,COc1ccc(N2CCN(C(=O)CSc3nnc4n3C(C)(C)Cc3ccccc3-4)CC2)cc1,-0.642
10,O=C(NCc1nnc(SCC(=O)N2CCN(c3ccccc3)CC2)o1)c1ccco1,-0.268
11,Cc1ccc(S(=O)(=O)NC(=NCC(=O)O)c2ccc(F)cc2)cc1,0.317
12,O=c1[nH]c(CS(=O)(=O)c2ccccc2)nc2ccccc12,3.08 (active)
13,O=c1c2c(nc3c(-c4ccccc4)c[nH]n13)CCCC2,3.66 (active)
14,CCCCn1c(SCC(=O)Nc2ccccc2C(F)(F)F)nc2ccsc2c1=O,0.00651
15,c1ccc(COc2ccc(OCCCCN3CCCCC3)cc2)cc1,2.79
16,Cc1ccc(C2CC2c2n[nH]c(=S)n2-c2ccc(C)cc2)cc1 (stereo not given),2.34
17,COc1cc2[nH]c(=S)n(CCCN3CCOCC3)c(=O)c2cc1OC,0.0597
18,O=c1/c(=C\c2cccnc2)sc2nc3ccccc3n12,-0.0361
19,CS(=O)(=O)N1CCC(C(=O)Nc2ccc3c(c2)OCCO3)CC1,0.0973
20,Cc1cccc(OCCn2c(=O)sc3ccccc32)c1,-0.343
21,CN1CCN(/C=N/c2c(C#N)cnn2C)CC1,0.146
22,CC1(C)CC(=O)c2c(nn(-c3ccccc3)c2N)C1,-0.372

row,Structure (SMILES),z-score
1,Cc1ccsc1/C=N/n1c(C2CCCCC2)n[nH]c1=S,0.383
2,CCc1ccc(C(=O)CSC2=C(C#N)C(c3ccco3)C(C(C)=O)=C(C)N2)cc1 (stereo not given),-0.295
3,CSc1cc(C)n(-c2ccccc2)c(=S)c1C(C)=O,-0.0675
4,Cc1cccc(NS(=O)(=O)c2ccc3c(c2)OCCO3)c1,2.76
5,COCCSc1ccccc1C(=O)Nc1ccncc1,0.236
6,Cc1cccc(-c2n[nH]c(=S)n2Cc2ccccc2)c1,1.74
7,C/C(=N\NC(N)=S)C12CC3CC(CC(C3)C1)C2,2.47
8,O=C(Oc1ccc(Br)cc1C(=S)N1CCCCC1)c1cc([N+](=O)[O-])cc([N+](=O)[O-])c1,0.762
9,S=C(Nc1ccc(Cl)cc1Cl)N1CCOCC1,-0.325
10,Fc1cccc2sc(Nc3nc4c(F)cccc4s3)nc12,2.09
11,COc1ccc(Nc2ccc(S(=O)(=O)N3CCCCCC3)cc2[N+](=O)[O-])cc1,0.571
12,CC(C)(C)NC(=O)C(c1ccncc1)N(C(=O)Cn1nnc(-c2cccs2)n1)C1CCCCC1 (stereo not given),-0.081
13,CC(C)c1ccc(OCC(=O)NC(=S)Nc2ccc3c4c(cccc24)CC3)cc1,1.27
14,COc1ccc(S(=O)(=O)NC(C(C)C)C(C)C)cc1OC,0.101
15,Cc1cc(OCC(=O)O)c2ccccc2n1,-0.146
16,O=C(Nc1cccc(C(=O)N2CCCC2)c1)c1ccccc1Cl,-0.0275
17,CCCCNC(=O)CSc1nc2cc(OC)c(OC)cc2c(=O)n1Cc1ccc(OC)cc1,-0.298
18,CN1CCN(CCCNC(=O)c2ccc3c(c2)N(Cc2ccccc2)CCS3)CC1,0.775
19,CC(C)OC(=O)c1cc2c(ccn2C)n1CC(=O)N(Cc1ccccc1)c1ccc(F)cc1,-0.00352
20,Cc1cccc(C(=O)NC(=S)Nc2ccccc2C(F)(F)F)c1,3.38 (active)
21,CCC(C)NC(=O)c1ccc(CSCc2cccc(F)c2)o1 (stereo not given),-0.863
22,O=C1CC(C(F)(F)C(F)(F)C(F)(F)C(F)(F)F)=Nc2ccccc2N1,-0.248
